In PubChem BioAssay AID1817 (Sanford-Burnham Center for Chemical Genomics, 2009):
Screen size: about 290,000 compounds; about 50 (0.02%) were called active.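 The calls were made as follows: active = displacement of at least 50% at 20 µM, with a fluorescence ratio check between 0.3 and a set limit; inactive = the rest.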 For the sample, actives were picked, then their nearest neighbours and some compounds at random. Measured potencies and affinities stand elsewhere.

Target: E3 ubiquitin-protein ligase SIAH1 (Homo sapiens) (UniProt Q8IUQ4)
Experiment: Siah-1 peptide-binding antagonists, primary screen, biochemical, fluorescence polarization, rhodamine-plectin, uHTS (AID 1817);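 also: plate controls were Siah plus tracer with DMSO for no effect and tracer alone without Siah for full effect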
Details: Siah-1 / rhodamine-plectin peptide fluorescence polarization; at 20 µM; hits give high values

Sequence of E3 ubiquitin-protein ligase SIAH1 (Homo sapiens) (Q8IUQ4 whole entry, looked up): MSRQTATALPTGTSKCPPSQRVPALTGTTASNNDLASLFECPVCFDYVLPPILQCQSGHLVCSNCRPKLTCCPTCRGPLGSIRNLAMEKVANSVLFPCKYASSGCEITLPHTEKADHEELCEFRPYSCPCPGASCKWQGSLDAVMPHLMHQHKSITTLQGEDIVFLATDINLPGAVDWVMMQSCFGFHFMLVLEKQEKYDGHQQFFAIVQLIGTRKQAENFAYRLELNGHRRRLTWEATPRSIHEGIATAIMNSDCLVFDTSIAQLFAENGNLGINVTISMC

Row | Compound | displacement
1 | CCc1nnc(NS(=O)(=O)c2ccc(NC(=S)NC(=O)/C=C/c3ccccc3)cc2)s1 | 11.7% (inactive)
2 | CC(=O)Nc1ccc(N=Cc2c(O)c3ccccc3oc2=O)cc1 | 1.2% (inactive)
3 | Nc1ccc(-c2c3ccc(=O)cc-3oc3cc(O)ccc23)cc1C(=O)O | 3% (inactive)
4 | Cn1c(Cc2csc(N)n2)nnc1SCC(=O)NC1CCCCC1 | 0.1% (inactive)
5 | O=S(=O)(O)c1cccc(N=Nc2c(O)ccc3ccccc23)c1 | -4.3% (inactive)
6 | CCN(CC)CCOC(=O)c1ccc(N/C=C(/C#N)c2nc(-c3cccc(OC)c3)cs2)cc1 | -5.2% (inactive)
7 | O=C(N1CCN(c2ccccc2F)CC1)C12CC3CC(CC(C3)C1)C2 | -8.1% (inactive)
8 | Cc1[nH]c2ccccc2c1CCNC(=O)c1ccc2c(c1[N+](=O)[O-])C(=O)c1ccccc1C2=O | 22.7% (inactive)
9 | CC(=O)Nc1cccc(Oc2ncccc2[N+](=O)[O-])c1 | -3% (inactive)
10 | CCOC(=O)c1cccc(NC(=O)CSc2nnc(C)n2Cc2ccccc2)c1 | -0.6% (inactive)
11 | Oc1c(/C=N/Nc2cccc3cccnc23)ccc2ccccc12 | 93.1% (active)
12 | Cc1nc(N)sc1-c1csc(Nc2ncccn2)n1 | 57.3% (active)
13 | CCN1CCN(c2cc(N3CCN(C(=O)c4ccco4)CC3)c3c4c(onc24)-c2ccccc2C3=O)CC1 | 51.9% (inactive)
14 | Cc1cc(/C=C2\NC(=O)NC2=O)c(C)n1-c1ccc(N2CCOCC2)cc1 | -9.1% (inactive)
15 | Cc1ccc(-n2ncc3c2CC(C)(C)CC3NC(=O)c2ccc[n+]([O-])c2)cc1 (stereo not given) | 4.8% (inactive)
16 | CCN(CC)CCOC(=O)c1ccc(N/C=C(/C#N)c2nc(-c3ccc4c(c3)OCO4)cs2)cc1 | 2.3% (inactive)
17 | COc1ccccc1C(=O)Nc1ccnn1C1CCN(Cc2ccc3nonc3c2)CC1 | 7.2% (inactive)
18 | C=CCNC(=S)Nc1ccc2nsnc2c1 | 52.1% (active)
19 | COc1ccccc1CN1CC(C(=O)N(C)Cc2ccc(C)o2)CCC1=O (stereo not given) | -3.9% (inactive)
20 | CCOc1ccc2noc3c2c1C(=O)c1ccccc1-3 | 37.3% (inactive)

Row | Compound | displacement
21 | CCCN1C(=O)/C(=c2\s/c(=C3\C=Cc4ccccc4N3CC)c(=O)n2-c2ccccc2)SC1=S | -1.6% (inactive)
22 | COc1cccc(OCc2cc(C(=O)NC3CCOCC3)no2)c1 | 1.4% (inactive)
23 | Cc1oc2cc(O)ccc2c(=O)c1-c1ccccc1 | 8.8% (inactive)
24 | O=C1C=C(Nc2ccccc2)c2ccccc2C1=O | 45.4% (inactive)
25 | Cc1ccc(-n2nnc3c(=O)n(CC(=O)NCC4CCCO4)cnc32)cc1 (stereo not given) | -0.3% (inactive)
26 | O=C(O)c1nc(-c2ccccc2)n(-c2cccc(C(F)(F)F)c2)n1 | -2.9% (inactive)
27 | Nc1ccc(Br)c2c1C(=O)c1ccccc1C2=O | 7.9% (inactive)
28 | CC12CCC(C(=O)N(NC(=O)c3ccc(O)cc3)C1=O)C2(C)C (stereo not given) | -2.6% (inactive)
29 | CCO/C=C1/C(=O)N(CC)c2ccccc21 | -7.3% (inactive)
30 | Cc1ccsc1/C=N/N=C/c1sccc1C | -9.3% (inactive)
31 | CC(=O)Nc1ccc(N=Cc2c(O)ccc3ccccc23)cc1 | -0.3% (inactive)
32 | COc1ccc(C(CNC(=O)C(C)c2ccc3cc(OC)ccc3c2)N(C)C)cc1 (stereo not given) | 5.2% (inactive)
33 | CCO/C=C1\C(=O)N(c2ccccc2)C(=O)c2ccccc21 | 1.1% (inactive)
34 | Cc1ccc(O)c(N=Cc2cc(Cc3ccccc3)cc([N+](=O)[O-])c2O)c1 | 22.9% (inactive)
35 | CCN1C(=C(C#N)C#N)C=Cc2ccccc21 | 8.2% (inactive)
36 | CC(C)c1ccccc1NC(=S)N(C)C | -9.8% (inactive)
37 | O=C(CSCc1nc2scc(-c3cccs3)c2c(=O)[nH]1)Nc1ccccn1 | -4.4% (inactive)
38 | COc1ccc(CCn2c(N)c(C(=O)NCc3ccco3)c3nc4ccccc4nc32)cc1 | 57.5% (active)
39 | C/C(=N\OC(=O)Nc1ccccc1)c1cnn(-c2cc(C(F)(F)F)cc(C)n2)c1C | 5.7% (inactive)
40 | O=C(CCC1CCCC1)N1CCN(C(=O)c2ccco2)CC1 | -6% (inactive)
